The values below come from PubChem BioAssay.

Active and inactive are the calls of the source.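 Rule for the calls, unless noted: active = fluorescence slope higher than the sample average by over 3 SD (cut at about -0.22 in these data, passing the limit was not always enough); inactive = the rest.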

Assay [1] is described as follows: inhibitors of TNFa-induced NFkB p65 translocation, primary screen, imaging, HUVEC, MLSMR starter and 10KST1 sets (AID 438;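 active = inhibition above 20% together with a positive visual image hit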;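 note: compound added about 3h40 before a 20 min TNFalpha stimulation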;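 for inhibition: signal is the nuclear over cytoplasmic p65 intensity ratio per well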). The note with it: HUVEC TNFa-induced p65 nuclear translocation; cell count: measured here: nuclei count (cytotoxicity indicator), at 2.08 µM; inhibition: at 2 µM, stronger effect = higher value, 0% TNFa-plus-vehicle, 100% no-TNFa wells.
Assay [2] is described as follows: inhibitors of mutant huntingtin aggregation, primary screen, imaging, exon1htt(103Q)mCFP cells, high-content imaging (AID 483;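 active = visual image review flags a hit and inhibition of aggregation exceeds 20%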;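 note: compound exposure lasted 3 days before fixation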;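 for nuclei count: percent of the per-plate median nuclei count of sample wells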). The conditions noted are these: exon1htt(103Q)mCFP cell line, aggregate imaging, at 2 µM; inhibition of aggregation: stronger effect = higher value; nuclei count: measured here: cell count, toxicity.
A short description of assay [3]: inhibitors of E-selectin induction by TNFa, primary screen, imaging, HUVEC, immunofluorescence, MLSMR starter and 10KST1 sets (AID 487;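 active = visually confirmed hit in the image check and inhibition above 20%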;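 for inhibition: signal is fraction of cell area covered by stained E-selectin grains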;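 for nuclei count: 100% = median nuclei count of all wells on the same plate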). The conditions noted are these: HUVEC TNFalpha-induced E-selectin immunofluorescence imaging, at 2 µM; inhibition: stronger effect = higher value; nuclei count: measured here: cell number, toxicity.
Assay [4] addresses Voltage-gated potassium channel subunit beta-2 (Rattus norvegicus) (UniProt P62483). The assay is described as follows: KvBeta enzyme negative modulators, primary screen, biochemical, NADPH fluorescence (AID 622).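 Note: slope of raw intensity against log time taken from 70 to 1610 s.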 The conditions noted are these: recombinant KvBeta, 4-cyanobenzaldehyde reduction, at 10 µM, stronger effect = higher value.
Assay [5] has the same target. The assay is described as follows: KvBeta positive modulators, primary screen, biochemical, NADPH fluorescence (AID 623;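 active = NADPH fluorescence slope more negative than the mean of all samples by about 3 SD, 99.7% confidence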;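 note: fluorescence intensity change per second fitted from 20 to 320 s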). The note with it: Recombinant KvBeta, NADPH fluorescence decrease slope, 10 min; at 10 µM; stronger effect = lower value.
For assay [6], the target named is Alpha-2C adrenergic receptor (Homo sapiens) (UniProt P18825). The assay is described as follows: modulators of alpha2C/GIRK thallium flux, primary screen, cell-based, HEK293 alpha2C/GIRK1/2 (AID 624;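 active = fluorescence slope after compound addition differing from the mean of all screened samples at 99.7% confidence, in either direction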;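 note: slope of fluorescence ratio to pre-addition baseline per second over 15 to 24 s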). The note with it: thallium flux BTC fluorescence, at 10 µM, actives lie on both sides.
Alpha-2C adrenergic receptor (Homo sapiens), sequence (P18825 whole entry, looked up): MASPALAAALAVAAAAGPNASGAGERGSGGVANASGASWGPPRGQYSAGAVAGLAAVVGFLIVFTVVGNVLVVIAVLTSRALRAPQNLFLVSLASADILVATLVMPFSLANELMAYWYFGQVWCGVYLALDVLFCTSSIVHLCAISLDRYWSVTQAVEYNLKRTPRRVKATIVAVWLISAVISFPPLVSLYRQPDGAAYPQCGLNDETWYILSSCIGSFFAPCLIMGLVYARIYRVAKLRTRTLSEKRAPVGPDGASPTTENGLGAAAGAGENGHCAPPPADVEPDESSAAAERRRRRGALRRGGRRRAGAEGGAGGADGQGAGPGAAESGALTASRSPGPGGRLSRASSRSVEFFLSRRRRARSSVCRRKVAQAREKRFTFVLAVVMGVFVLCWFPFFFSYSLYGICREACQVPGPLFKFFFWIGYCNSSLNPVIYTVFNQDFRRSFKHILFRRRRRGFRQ
Assay [7] in a line: inhibitors of Sendai virus-induced IRF3 signaling, primary screen, TLR/RLR signaling modifier project, cell-based, Sendai virus stimulus, luciferase, 10K MLSCN set (AID 602276;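 active = inhibition at or above 50% at 10 µM; inactive = inhibition below 50%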;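 note: firefly luciferase from ISG56 promoter only with Renilla not read in this screen; 0% = Sendai virus plus DMSO and 100% = medium plus DMSO without virus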). The conditions noted are these: HEK293 RL24 IRF3 luciferase reporter, at 10 µM, stronger effect = higher value.
Assay [8] in a line: inhibitors of poly I:C-induced TLR3 signaling, primary screen, cell-based, poly I:C stimulus, luciferase, 10K MLSCN set (AID 602277;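 active = inhibition of the reporter signal at or above 50%; inactive = inhibition below 50%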). The conditions noted are these: HEK293-TLR3 RL24 IRF3 luciferase reporter, at 10 µM, stronger effect = higher value.

Voltage-gated potassium channel subunit beta-2 (Rattus norvegicus), sequence (P62483 whole entry, looked up): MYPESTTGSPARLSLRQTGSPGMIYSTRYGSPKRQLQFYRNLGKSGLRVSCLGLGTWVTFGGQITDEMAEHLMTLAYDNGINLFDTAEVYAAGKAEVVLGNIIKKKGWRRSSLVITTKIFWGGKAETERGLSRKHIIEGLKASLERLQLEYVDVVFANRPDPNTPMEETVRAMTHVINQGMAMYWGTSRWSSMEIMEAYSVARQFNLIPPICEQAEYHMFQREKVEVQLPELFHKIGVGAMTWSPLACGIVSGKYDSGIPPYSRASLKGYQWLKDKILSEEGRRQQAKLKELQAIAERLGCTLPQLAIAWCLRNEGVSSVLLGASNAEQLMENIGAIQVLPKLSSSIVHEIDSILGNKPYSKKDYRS

For `CCCSc1nnc(-c2ccccc2NC(=O)CC)c(=O)[nH]1`, in assay [1], the cell count came to 632. The inhibition in assay [1] was -9.3% (inactive); in assay [3], -43.8% (inactive); in assay [7], 4.4% (inactive); in assay [8] it was -2.41% (inactive). For the same molecule, the inhibition of aggregation in assay [2] was -17.5% (inactive). Besides, the nuclei count stood at 86.8% in assay [2] and 96.6% in assay [3]. For the same molecule, the fluorescence slope in assay [4] was -0.412 (inactive). The NADPH fluorescence slope in assay [5] was -4.2e-05 (inactive). Also, the slope in assay [6] is 0.00431 (inactive).

`O=C(Nc1ccccc1N1CCN(c2ccc(F)cc2)CC1)c1ccccc1`: the cell count in assay [1] is 423. Moreover, the inhibition was 7.6% (inactive) in assay [1], -122% (inactive) in assay [3], 14% (inactive) in assay [7] and 21.1% (inactive) in assay [8]. The inhibition of aggregation in assay [2] was -1% (inactive). For the same molecule, the nuclei count was found to be 104% in assay [2] and 134% in assay [3]. The fluorescence slope in assay [4] was -0.44 (inactive). Moreover, the NADPH fluorescence slope in assay [5] is -3.4e-05 (inactive). Besides, in assay [6], the slope was 0.00515 (inactive).

As for `CCCCOc1ccc(C2C3CN(C(=O)OCC)CC=C3C(C#N)=C(N)C2(C#N)C#N)cc1OC` (centres undefined), in assay [1], the cell count came to 645. Besides, the inhibition was -26.7% (inactive) in assay [1], -44.7% (inactive) in assay [3], 14.6% (inactive) in assay [7] and 19.7% (inactive) in assay [8]. Besides, the inhibition of aggregation in assay [2] was -9.8% (inactive). Further, the nuclei count in assay [2] turned out to be 106%; in assay [3], 115%. For the same molecule, the fluorescence slope in assay [4] was -0.476 (inactive). Besides, the NADPH fluorescence slope in assay [5] was -2.9e-05 (inactive). For the same molecule, in assay [6], the slope was 0.0065 (inactive).

Consider `Cc1cc(C)n2nc[n+](C)c2n1`, for which the cell count in assay [1] came out at 685. Also, the inhibition was -12.9% (inactive) in assay [1], -17.6% (inactive) in assay [3], -6.03% (inactive) in assay [7] and -6.5% (inactive) in assay [8]. The inhibition of aggregation in assay [2] is -10% (inactive). In addition, the nuclei count in assay [2] was found to be 103%; in assay [3] it was 120%. Also, the fluorescence slope in assay [4] was -0.537 (inactive). For the same molecule, in assay [5], the NADPH fluorescence slope was 3.6e-05 (inactive). The slope in assay [6] was 0.0066 (inactive).

For `Cc1oc(-c2ccccc2Cl)nc1CSCC(=O)N1CCCC1`, in assay [1], the cell count came to 319. Further, the inhibition was 9.3% (inactive) in assay [1], 62.6% (active) in assay [3], -10.3% (inactive) in assay [7] and 8.17% (inactive) in assay [8]. Besides, in assay [2], the inhibition of aggregation was 19.4% (inactive). For the same molecule, the nuclei count in assay [2] was 91.6%; in assay [3], 102%. Moreover, in assay [4], the fluorescence slope was -0.572 (inactive). For the same molecule, in assay [5], the NADPH fluorescence slope was 5.9e-06 (inactive). For the same molecule, in assay [6], the slope is 0.00514 (inactive).

For the molecule `O=c1c2ccccc2nc2n1CCN2`, the cell count in assay [1] came out at 338. The inhibition in assay [1] was 4.6% (inactive); in assay [3], -115% (inactive); in assay [7] it was 21.2% (inactive); in assay [8], 20.6% (inactive). In assay [2], the inhibition of aggregation was -10.3% (inactive). In addition, the nuclei count in assay [2] was found to be 108%; in assay [3] it was 131%. The fluorescence slope in assay [4] is -0.573 (inactive). In assay [5], the NADPH fluorescence slope is 7.7e-06 (inactive). In addition, in assay [6], the slope was 0.00443 (inactive).

`CSC1=C(C#N)C(c2ccc(Cl)cc2)C2=C(CC(C)(C)CC2=O)N1` (centres undefined): the cell count in assay [1] worked out at 391. For the same molecule, the inhibition is -3.3% (inactive) in assay [1], -5.3% (inactive) in assay [3], 1.71% (inactive) in assay [7] and 24.5% (inactive) in assay [8]. The inhibition of aggregation in assay [2] was 29.1% (inactive). For the same molecule, the nuclei count in assay [2] amounted to 81.5%; in assay [3], 108%. The fluorescence slope in assay [4] was -0.416 (inactive). Also, in assay [5], the NADPH fluorescence slope is 5.8e-06 (inactive). In addition, in assay [6], the slope was 0.00657 (inactive).

Regarding `O=C1c2ccccc2C(Nc2cccnc2)N1Cc1ccccc1Cl` (centres undefined), in assay [1], the cell count turned out to be 674. Further, the inhibition in assay [1] was -14.6% (inactive); in assay [3], -37.8% (inactive); in assay [7] it was 3.6% (inactive); in assay [8] it was 18.3% (inactive). The inhibition of aggregation in assay [2] is -13.6% (inactive). Moreover, the nuclei count is 105% in assay [2] and 109% in assay [3]. Further, in assay [4], the fluorescence slope was -0.422 (inactive). In addition, the NADPH fluorescence slope in assay [5] is -4.2e-05 (inactive). For the same molecule, the slope in assay [6] was 0.00424 (inactive).

As to `CCCn1cnc2c(cnn2-c2ccc(F)cc2)c1=O`, the cell count in assay [1] came to 451. The inhibition was 5.5% (inactive) in assay [1], -41.5% (inactive) in assay [3], -35.2% (inactive) in assay [7] and -147% (inactive) in assay [8]. Also, in assay [2], the inhibition of aggregation is 11.2% (inactive). In addition, the nuclei count in assay [2] was 85.6%; in assay [3] it was 124%. In addition, the fluorescence slope in assay [4] was -0.536 (inactive). Also, in assay [5], the NADPH fluorescence slope was 1.4e-05 (inactive). Also, in assay [6], the slope is 0.00574 (inactive).

Turning to `O=C(NCc1ccc2c(c1)OCO2)C1CCCN(S(=O)(=O)c2cccnc2)C1` (centres undefined), the cell count in assay [1] was determined as 584. Besides, the inhibition in assay [1] was 7.6% (inactive); in assay [3] it was -65.3% (inactive); in assay [7], 8.73% (inactive); in assay [8], 23.4% (inactive). For the same molecule, the inhibition of aggregation in assay [2] was -1.4% (inactive). Moreover, the nuclei count in assay [2] is 96.3%; in assay [3], 119%. Besides, the fluorescence slope in assay [4] is -0.575 (inactive). Further, the NADPH fluorescence slope in assay [5] is -2.7e-05 (inactive). The slope in assay [6] was 0.00636 (inactive).

Take `Cc1ccc(C(C)C)c(OCCn2c(=O)oc3ccccc32)c1`: in assay [1], the cell count was 540. The inhibition in assay [1] is -5.9% (inactive); in assay [3], -32.5% (inactive); in assay [7], -13.6% (inactive); in assay [8] it was -27.2% (inactive). Besides, in assay [2], the inhibition of aggregation is 0.7% (inactive). The nuclei count in assay [2] is 89.4%; in assay [3] it was 77.7%. The fluorescence slope in assay [4] is -0.416 (inactive). Further, the NADPH fluorescence slope in assay [5] is 2.5e-05 (inactive). The slope in assay [6] was 0.00298 (inactive).

On to `O=S(=O)(c1ccc(Br)s1)N1CCN(c2ccccc2)CC1`, for which, in assay [1], the cell count turned out to be 660. Besides, the inhibition in assay [1] is 6.3% (inactive); in assay [3] it was 14.4% (inactive); in assay [7] it was 10.7% (inactive); in assay [8], 13.7% (inactive). Further, the inhibition of aggregation in assay [2] was 0.1% (inactive). The nuclei count in assay [2] turned out to be 90.2%; in assay [3], 102%. The fluorescence slope in assay [4] is -0.289 (inactive). The NADPH fluorescence slope in assay [5] is -3e-05 (inactive). Moreover, in assay [6], the slope was 0.00522 (inactive).

Take `O=C(O)c1ccc(COc2ccc(Cl)cc2)o1`: in assay [1], the cell count was determined as 262. The inhibition in assay [1] was -3.3% (inactive); in assay [3] it was -24% (inactive); in assay [7], -14.7% (inactive); in assay [8], -60.9% (inactive). In addition, the inhibition of aggregation in assay [2] is 10.6% (inactive). Also, the nuclei count in assay [2] amounted to 81%; in assay [3], 88.3%. Also, in assay [4], the fluorescence slope is -0.49 (inactive). The NADPH fluorescence slope in assay [5] is -3e-05 (inactive). Also, the slope in assay [6] was 0.00685 (inactive).

For `COc1ccc2nc(N3CCC(C)CC3)c(C#N)cc2c1`, the cell count in assay [1] came out at 380. Besides, the inhibition is 7.3% (inactive) in assay [1], -59.3% (inactive) in assay [3], -48.2% (inactive) in assay [7] and -170% (inactive) in assay [8]. For the same molecule, the inhibition of aggregation in assay [2] is -10.6% (inactive). Further, the nuclei count in assay [2] stood at 108%; in assay [3] it was 66.6%. Further, the fluorescence slope in assay [4] is -0.587 (inactive). In assay [5], the NADPH fluorescence slope was -9e-06 (inactive). For the same molecule, the slope in assay [6] is 0.00372 (inactive).
